High-throughput results from PubChem.
FLuc modulator: qHTS profiling assay for firefly luciferase inhibitor/activator using purifed enzyme and Km concentrations of substrates (counterscreen for miR-21 project); AID 588342, 2011; actives 6.9% (n = 360,000); Luciferin 4-monooxygenase (Photinus pyralis), P08659; Potency, µM (series often up to 57.5 µM), without a hit: at the highest dose activity change, negative = inhibition, actives largely listed as inhibitors; purified FLuc, Km substrates, luminescence inhibition;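 note: plate controls were vehicle for no effect and reference inhibitor for full effect; nearly all actives have a fitted effect of over 55% in size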
Target sequence (P08659 whole entry, looked up): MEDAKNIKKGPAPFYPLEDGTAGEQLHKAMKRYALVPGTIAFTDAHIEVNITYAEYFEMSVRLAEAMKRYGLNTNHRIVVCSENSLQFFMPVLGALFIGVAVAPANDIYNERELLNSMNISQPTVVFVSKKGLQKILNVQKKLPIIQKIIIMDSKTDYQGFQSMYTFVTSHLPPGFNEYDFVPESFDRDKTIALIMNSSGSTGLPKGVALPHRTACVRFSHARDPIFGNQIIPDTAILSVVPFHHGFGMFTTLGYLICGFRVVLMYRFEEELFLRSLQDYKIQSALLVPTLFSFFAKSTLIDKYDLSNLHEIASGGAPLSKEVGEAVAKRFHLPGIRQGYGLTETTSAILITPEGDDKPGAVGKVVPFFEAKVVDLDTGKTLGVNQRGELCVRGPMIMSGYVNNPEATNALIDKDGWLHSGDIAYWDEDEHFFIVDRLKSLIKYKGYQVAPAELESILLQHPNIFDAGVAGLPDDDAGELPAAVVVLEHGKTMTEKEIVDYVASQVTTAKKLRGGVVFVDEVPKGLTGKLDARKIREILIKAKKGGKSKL
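Biochemical qHTS of compounds, final roughly 60 µM downward over six points, against 10 nM purified firefly luciferase using Km concentrations of substrates (10 uM D-luciferin, 10 uM ATP) in Tris acetate pH 7.5 buffer; luminescence output.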
SMN2 splice enh: qHTS Assay for Enhancers of SMN2 Splice Variant Expression; Potency, µM (series often up to 46.1 µM), without a hit: at the top dose activity change, positive = activation, usual class: activators; AID 1458, 2008; actives 2.8% (n = 210,000); HEK293 SMN2-luciferase splicing reporter, luminescence, 30-36 h; note: % of control where 0% means no effect; nearly all actives have a fitted effect of over 55% in size
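HEK293 cells carry an SMN2 minigene-luciferase reporter in which exon 7 inclusion puts luciferase in frame. Cells were seeded at 2000 cells/well, attached for 10-12 hours, then exposed to compounds for 30-36 hours at 37C before ONE-Glo luminescence.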
Rab9 promoter act: qHTS Assay for Rab9 Promoter Activators; actives 2.8% (n = 320,000); Potency, µM (series often up to 9.22 µM), without a hit: at the highest dose activation, negative = inhibition, actives largely listed as activators; Huh7 Rab9 promoter-luciferase reporter, luminescence, 24 h; note: % of control where 0% means no effect; nearly all actives have a fitted effect of over 60% in size
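Huh7 reporter line, Rab9 promoter upstream of luciferase. Compound exposure 24 h at 37 °C in reduced-serum medium with 10% FBS. Read-out: luminescence.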
NPC1 prom act: qHTS Assay for NPC1 Promoter Activators; Huh7 NPC1 promoter luciferase reporter, 24 h; Potency, µM (doses to about 9.22 µM), for the others: at the top dose activation, most hits filed as activators; actives 2.4% (n = 320,000); AID 485313, 2010; note: % of control where 0% means no effect; nearly all actives have a fitted effect of over 60% in size
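In 1536-well qHTS, Huh7 cells harboring an NPC1 promoter–luciferase construct received compound for 24 h; activation was quantified by luminescence following luciferase reagent addition.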
ELG1 DNA repair: qHTS screen for small molecules that inhibit ELG1-dependent DNA repair in human embryonic kidney (HEK293T) cells expressing luciferase-tagged ELG1 | HEK293T ELG1-luciferase reporter, luminescence, 16 h; DNA damage induced by 5-fluorouridine | Potency, µM (series often up to 46.1 µM), inactives show at the top dose activity change, negative = inhibition, hits mostly inhibitors | actives 2.3% (n = 330,000); note: % is set by controls: 0 for no effect and ±100 for the full control effect; nearly all actives have a fitted effect of over 55% in size
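5-Fluorouridine DNA damage + compound/DMSO, 2,000 cells/well, 16 h, 37 °C/5% CO2. ONE-Glo, 30 min RT, luminescence. Readout = decrease in reporter signal.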
ELG1 genotoxic: qHTS screen for small molecules that induce genotoxicity in human embryonic kidney (HEK293T) cells expressing luciferase-tagged ELG1 | HEK293T ELG1-luciferase reporter, luminescence, 16 h | Potency, µM (doses to about 46 µM), for the others: at the highest dose activity change, positive = activation, actives largely listed as activators | actives 1.3% (n = 330,000) | AID 504466, 2011; note: % of control where 0% means no effect; nearly all actives have a fitted effect of over 60% in size
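Step 1: seed 2,000 HEK293T ELG1-luciferase cells per well. Step 2: add compound or DMSO, incubate 16 hr at 37 °C. Step 3: ONE-Glo, 30 min at room temperature, read luminescence.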
An asterisk follows results filed as active; u = inconclusive; x = no result shown; [ ] = remark or other dose. Sampled rows, rich in hits. Any-hit rate of the full collection: about 9.2%. Calls come from the whole dose curve; as a rule, active = well fitted curve in the direction sought with a large enough effect; inconclusive = small, poorly fitted or top-dose-only effect, or another doubt; inactive = no such curve, though single readings can be large; an effect the other way counts as inactive or inconclusive. Potency is the fitted concentration of half-maximal effect.

SMILES	FLuc modulator	SMN2 splice enh	Rab9 promoter act	NPC1 prom act	ELG1 DNA repair	ELG1 genotoxic
COc1ccc(C(=O)OCC(=O)c2ccc(CNC(C)=O)s2)cc1	10.7µM*	x	22.8%	9.5%	u	0.7%
CC(=O)Nc1ccc(S(=O)(=O)Nc2cc(-c3cn4ccccc4n3)ccc2C)cc1	16.9µM*	u	x	x	x	x
CC1CCc2c(C(=O)Nc3cccc(-c4nn[nH]n4)c3)csc2C1 (stereo unspecified)	2.69µM*	x	u	16.3%	u	u
CC(=O)Nc1ccc(C(=O)COC(=O)Cc2ccsc2)c(F)c1	x	x	x	x	15.5%	0.7%
Cc1ccc(/C=N/NC(=O)c2cc3c(ccc4ccccc43)o2)o1	u	x	2.8%	5.5%	u	-3.9%
O=C1OC(c2ccccc2)=N/C1=C\N1CCCCC1	9.53µM*	u	3.55µM*	2.82µM*	u	u
CCCOc1cccc(-c2cc(C(=O)N/N=C/c3cccnc3)c3ccccc3n2)c1	7.57µM*	x	-4.2%	2.3%	16.4µM*	-15.1%
COc1ccc(C(=O)Sc2ccc(Cl)cc2)cc1OC	2.69µM*	2.8%	-4.2%	-13.8%	7.9%	-1.4%
COc1ccc(C(=O)N(C)CCCC2CCCC2)cc1OC1CCN(C(C)C)CC1	2.3%	x	0.3%	-2.5%	-1.7%	-4.3%
O=c1cc(-c2ccncc2)oc2ccccc12	-9.2%	-10.2%	-5.6%	7.8%	9.2µM*	-3.2%
CCOc1ccc(Nc2nc3ccccc3c3nnc(CC)n23)cc1	-3.7%	-12.9%	x	x	x	x
COc1ccc(CNC(=O)c2ccc3nc(CCc4ccccc4)oc3c2)c(OC)c1	-16.9%	x	x	x	x	x
O=C(Nc1ccc2c(c1)OCO2)c1cnc2n(c1=O)CCS2	u	12.6µM*	3.16µM*	u	u	u
CSCC[C@H](NC(=O)c1cccc(S(=O)(=O)N2CCCCCC2)c1)c1nc2ccccc2[nH]1	x	x	x	x	23.1µM*	-5.4%
CCOC(=O)C1CCN(C(=O)C(C)N(c2ccc(Oc3ccccc3)cc2)S(C)(=O)=O)CC1 (stereo unspecified)	5.2%	x	-43.9%	-22.3%	-6.9%	-9.9%
Cc1ccccc1-c1nnc(Cc2ccccc2)o1	10.7µM*	11.2µM*	3.98µM*	3.98µM*	u	u
COc1cccc(NC(=O)Cc2nc(-c3ccccc3)sc2-c2ccc(C)cc2)c1	15.1µM*	1.5%	8.4%	3.1%	29.6%	1.4%
COC(=O)Cc1c(C)nc2nc(-c3ccc(C)cc3)[nH]n2c1=O	8.49µM*	8.1%	21.3%	14.6%	u	u
OCCC1CN(Cc2ccc3nsnc3c2)CCN1CCc1ccccc1 (stereo unspecified)	-0.6%	x	2.2%	-2.6%	-5.1%	-2.5%
Cc1nnc(SCC(=O)c2ccc(Br)cc2)s1	16.9µM*	-7.6%	17.0%	9.8%	-1.3%	-0.8%
O=C(NCCCN1CCOCC1)c1cc(-c2ccc(F)cc2)nc2ccccc12	u	x	-0.9%	-0.3%	28.5%	3.5%
Cc1cccc(Cn2c(SCc3ccc(C(=O)NCc4ccccc4F)cc3)nc3ccncc32)c1	-0.1%	-13.1%	x	x	x	x
CCOC(=O)C1(CCc2ccccc2)CCN(C2Cc3ccccc3C2)CC1	15.1µM*	x	u	u	u	-20.6%
CCOC(=O)Cc1csc(NC(=S)NC(=O)c2ccccc2)n1	u	-14.2%	-9.5%	0.9%	10.0%	-2.6%
COc1ccc(C(=O)N2CCCC(c3nc(-c4cc(OC)c(OC)c(OC)c4)no3)C2)cc1 (stereo unspecified)	3.0%	-8.9%	-2.6%	-1.1%	7.31µM*	-4.4%
SMILES	FLuc modulator	SMN2 splice enh	Rab9 promoter act	NPC1 prom act	ELG1 DNA repair	ELG1 genotoxic
COc1ccc(-n2cc(-c3ccc(Cl)cc3)[nH]c2=S)cc1	-11.6%	x	1.26µM*	27.5%	u	6.3%
Cc1ccc(Cl)cc1NC(=O)C(NS(=O)(=O)c1cccc2nsnc12)c1ccccc1 (stereo unspecified)	u	1.8%	x	x	x	x
O=C(CSc1nnc(-c2ccccc2Br)o1)N1CCOCC1	19µM*	x	3.98µM*	2.82µM*	u	u
Cc1ccc(S(=O)(=O)Oc2ccc(/C=N/NC(=O)c3nn(C)cc3Cl)cc2)cc1	-12.8%	-6.1%	0.5%	3.9%	u	5.1%
COc1ccccc1CNC(=O)Cn1c(=O)nc(-c2ccccc2)c2ccccc21	2.6%	x	x	x	x	x
COc1ccc2oc(C(=O)OCC(=O)Nc3cccc(S(=O)(=O)N4CCOCC4)c3)c(C)c2c1	u	x	0.4%	0.4%	-2.3%	1.0%
O=c1c2ccccc2nc2n1CCc1c-2[nH]c2ccccc12	0.953µM*	7.94µM*	2.91µM*	2.91µM*	u	3.26µM*
S=c1[nH]nc(-c2ccncc2)n1/N=C/c1cn(-c2ccccc2)nc1-c1ccccc1	2.69µM*	x	u	21.3%	-3.7%	16.7%
Cc1ccc(-c2nc3n(n2)C(c2ccccc2C)C=C(c2ccc(Cl)cc2)N3)cc1 (stereo unspecified)	0.8%	17.0%	x	x	x	x
COc1ccc(S(=O)(=O)n2nc(C)c(S(=O)(=O)N3CCOCC3)c2C)cc1OC	2.4%	x	0.8%	0.3%	0.0%	-1.8%
CCCCN1CC(=O)N2[C@H]3c4ccc(OC)cc4OC[C@@H]3[C@H](c3ccccc3)[C@]2(C)C1=O	-0.8%	x	1.8%	1.0%	u	0.1%
CCc1ccc2nc(NC(=O)CSCc3c(C)noc3C)sc2c1	21.3µM*	u	20.4%	4.9%	u	7.8%
Cc1cccc(C(=O)N/N=C/c2ccc(OCC(=O)N3CCCCC3)cc2)c1	15.1µM*	-4.6%	4.9%	1.2%	-18.5%	0.3%
CC(C)CCN1CCC(n2nccc2NC(=O)c2ccc3c(c2)OCO3)CC1	0.5%	x	4.7%	2.7%	u	1.5%
CCOc1ccc(NC(=S)N=Nc2c(O)[nH]c3ccccc23)cc1	-16.4%	-40.8%	-4.0%	-8.2%	u	-9.9%
CC1CCCN(C(=O)COC(=O)COc2ccc(Cl)cc2)C1 (stereo unspecified)	x	x	x	x	5.2%	1.4%
O=S(=O)(c1ccc(NC(=S)N2CCN(c3ccc(O)cc3)CC2)cc1)N1CCOCC1	0.8%	-73.9%	0.3%	-0.7%	8.2µM*	-6.3%
